From PubChem BioAssay
The list is not random: actives were taken first. Their share in the collection is about 5.1%.
CRFBP-R2 agonist = CRF-BP/CRF-R2 complex agonism; HEK293 CRF-R2/CRF-BP, calcium dye fluorescence (FLIPR); percent of saturating CRF peptide response; activation, % at 13.2 µM; 350,000 compounds, 0.46% hits;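 active = activation of at least 50%, plus an integration ratio under a set limit after plate pattern correction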
CRFBP-R2 block = antagonists of CRF-binding protein/CRF-R2 receptor complex | HEK293 CRF-R2/CRF-BP, CRF-induced calcium fluorescence | inhibition, % at 11.8 µM | 350,000 compounds, 0.59% hits | AID 588475;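 active = inhibition of the ligand-induced calcium signal above about 50% at the single tested concentration, limit read from the data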
TMEM16A inh = blocks the mouse calcium-activated chloride channel TMEM16A | Q8BHY3 | HEK293 TMEM16A/YFP iodide influx fluorescence, ionomycin | normalized B-score (activity score, 25-100; higher = stronger inhibition) at 10 µM | 310,000 compounds, 1.2% hits | AID 588511;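 active = ratio plate-corrected score three or more library SD toward inhibition, starting fluorescence score within five deviations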;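 note: score derived from kinetic fluorescence span divided by baseline fluorescence per well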
Target sequence (Q8BHY3 whole entry, looked up): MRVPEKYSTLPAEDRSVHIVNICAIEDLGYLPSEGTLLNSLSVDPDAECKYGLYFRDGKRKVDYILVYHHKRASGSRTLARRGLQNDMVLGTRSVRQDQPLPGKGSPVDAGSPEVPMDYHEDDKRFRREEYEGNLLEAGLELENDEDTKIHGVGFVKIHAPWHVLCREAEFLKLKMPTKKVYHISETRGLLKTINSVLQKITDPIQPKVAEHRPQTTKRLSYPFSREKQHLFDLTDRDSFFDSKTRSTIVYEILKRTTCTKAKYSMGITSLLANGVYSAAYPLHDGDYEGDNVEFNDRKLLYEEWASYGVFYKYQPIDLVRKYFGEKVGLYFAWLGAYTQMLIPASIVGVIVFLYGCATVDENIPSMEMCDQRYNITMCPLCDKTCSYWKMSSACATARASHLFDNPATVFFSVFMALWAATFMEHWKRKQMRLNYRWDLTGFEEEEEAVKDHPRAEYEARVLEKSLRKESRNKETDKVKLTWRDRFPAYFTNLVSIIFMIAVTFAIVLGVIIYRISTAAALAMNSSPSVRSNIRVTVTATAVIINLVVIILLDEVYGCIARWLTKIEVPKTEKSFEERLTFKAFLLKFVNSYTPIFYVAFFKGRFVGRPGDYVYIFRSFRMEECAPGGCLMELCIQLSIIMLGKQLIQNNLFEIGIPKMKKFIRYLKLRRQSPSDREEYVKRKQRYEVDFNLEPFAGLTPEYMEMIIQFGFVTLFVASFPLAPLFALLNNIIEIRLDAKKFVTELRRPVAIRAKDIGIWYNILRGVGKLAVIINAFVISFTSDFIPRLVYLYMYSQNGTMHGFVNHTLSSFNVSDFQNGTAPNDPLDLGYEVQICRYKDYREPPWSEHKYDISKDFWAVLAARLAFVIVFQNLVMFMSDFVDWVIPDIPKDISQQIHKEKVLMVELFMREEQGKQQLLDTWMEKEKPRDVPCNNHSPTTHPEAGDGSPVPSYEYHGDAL
ANO1 activ = activates or potentiates the mouse TMEM16A chloride channel. Q8BHY3. B-score at 10 µM. HEK293 TMEM16A/YFP-H148Q/I152L, iodide quench fluorescence; active compounds read low. 340,000 compounds, 0.3% hits;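 active = fluorescence-ratio B-score plate-corrected deviation score at least 3 library SD below zero, with starting fluorescence score within 5 deviations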;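 note: channel opened by trigger with iodide after compound preincubation; score built on the fluorescence ratio of max minus min over baseline; more negative score means more quench and so TMEM16A activation or potentiation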
GRIN3A LBD mod = modulators (binders) of human NR3A ligand-binding domain; NR3A LBD differential scanning fluorimetry, Tm shift; 0% = protein alone, 100% = glycine-bound protein; Tm shift relative to glycine control, % at 25 µM; 340,000 compounds, 2.5% hits; AID 1259313;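 active = melting temperature shift of at least 10% of the positive control shift, at one fixed dose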
MPTP block = permeability transition pore inhibition; isolated mouse mitochondria, Ca2+ swelling absorbance, 30 min; inhibition, % at 10 µM; 360,000 compounds, 1.4% hits;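 active = inhibition of 50% or more, scaled per plate between neutral and stimulator controls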
Rh123 counter = mitochondrial membrane potential, counter-screen; inhibition, % at 10 µM; shares compounds with MPTP block; 5,000 compounds, 78% hits; isolated mitochondria, Rhodamine 123 fluorescence; in the data active = inhibition above about 22%
MPTP abs DR = dose response confirmation of mitochondrial permeability transition pore inhibitors; shares compounds with MPTP block; isolated mitochondria swelling, absorbance; IC50, µM; 780 compounds, 58% hits; AID 651561; in the data active = IC50 below about 20 µM
MPTP counter DR = MPTP inhibitor counter-screen activity, dose response. shares compounds with MPTP block. isolated mitochondria counterscreen, fluorescence read-out. IC50, µM. 780 compounds, 49% hits. AID 651564; in the data active = IC50 below about 80 µM
Of the large screens only hits and unclear results are named; the others gave an inactive call (follow-up assays come after a bar, where shown).

Cc1csc2ncnc(NC3CCN(Cc4ccccc4)CC3)c12	MPTP block 92.3 | Rh123 counter 86.8
CCCCCCC#Cc1cncc(C(=O)NNC(=O)Nc2cc(Cl)cc(Cl)c2)c1	GRIN3A LBD mod 16, MPTP block 55 | Rh123 counter 55
COCCCNCCOCCOc1ccc(C)cc1Br	none
CCOC(=O)Cc1nnc2c(Nc3ccc(C)cc3)nc3nonc3n12	none
CCCCN(CCCNC(=O)c1c(C)cc(=O)oc1C)c1ccccc1	none
CCOC(=O)c1ccc(NC(=S)Nc2ccc3[nH]c(=O)[nH]c3c2)cc1	MPTP block 74.4 | Rh123 counter 58.6
CCCOc1cccc(C(=O)NC(=S)Nc2ccc(N3CCN(C)CC3)cc2)c1	MPTP block 76.4 | Rh123 counter inactive | MPTP abs DR 7.12 | MPTP counter DR 38.7
O=C(NCCc1ccccc1)c1ccc(NC(=O)C2CCCC2)cc1	none (no result: TMEM16A inh, ANO1 activ)
CCc1nc(NCc2ccco2)c2oc3ccccc3c2n1	none
Cc1ccsc1C(=O)NNC(=O)c1cccc(S(=O)(=O)N2CCCC2)c1	none (no result: TMEM16A inh)
CCCCc1c(-c2ccc(F)cc2)ncn1CCc1ccccc1OC	none (no result: CRFBP-R2 agonist, CRFBP-R2 block, TMEM16A inh, ANO1 activ, GRIN3A LBD mod)
CC(=O)Nc1ccccc1OCC(O)CS(=O)(=O)c1ccc(C(F)(F)F)cn1 (stereo unspecified)	none
CC(Oc1ccc(Cl)cc1Cl)C(=O)Nc1ccc2oc(-c3ccncc3)nc2c1 (stereo unspecified)	MPTP block 74 | Rh123 counter 83
COc1cc(C=O)ccc1OC(=O)N1CCOCC1	none
Cc1cc(OCc2cc(C(=O)N3CCC(Oc4cccnc4)CC3)no2)cc(C)c1Cl	TMEM16A inh 100, MPTP block 69 | Rh123 counter 102
CCC(C)C(=O)Nc1nc2ccc(OC)cc2s1 (stereo unspecified)	none
Nc1ncncc1-c1ccccc1Cl	none (no result: TMEM16A inh)
Cc1cc([N+](=O)[O-])ccc1NC(=O)/C=C/c1cccs1	MPTP block 83 | Rh123 counter 31
Cc1nn(-c2ccccc2)c(C)c1/C=N/NC(=O)c1cc(-c2ccc(Br)s2)[nH]n1	none
N#Cc1c(NC(=S)NC(=O)Cc2cccs2)sc2c1CCCCC2	GRIN3A LBD mod 20, MPTP block 84 | Rh123 counter 74
Cc1ccsc1C(=O)OCC(=O)N(C)c1c(N)n(Cc2ccccc2)c(=O)[nH]c1=O	none
CCN(CC)c1ccc(NC(=O)c2cc(Cl)ccc2OC)cc1	MPTP block 99 | Rh123 counter inactive | MPTP abs DR 14 | MPTP counter DR inactive
C[C@@H]1CN([C@H](C)CO)C(=O)CCCn2nncc2CO[C@@H]1CN(C)S(=O)(=O)c1cccs1	none (no result: TMEM16A inh, ANO1 activ, GRIN3A LBD mod)
O=C(/C=C/c1ccc(Br)cc1)c1ccco1	none
COC(=O)c1ccccc1S(=O)(=O)N1CCC(C(=O)OCc2ccc([N+](=O)[O-])cc2)CC1	none
O=C1C(=O)c2ccccc2C(O)=C1C1CCC(c2ccc(Cl)cc2)CC1 (stereo unspecified)	MPTP block 101.8 | Rh123 counter 92.9
CC(=O)c1c(C)[nH]c(C(=O)Nc2cccc(S(=O)(=O)N(C)c3ccccc3)c2)c1C	MPTP block 68 | Rh123 counter 79
COc1ccc(/C=C2/Sc3ccc(C(=O)NCCN4CCCCCC4)cc3NC2=O)cc1	MPTP block 87 | Rh123 counter inactive | MPTP abs DR 14 | MPTP counter DR 40
Cc1ccc(C(=O)NNC(=O)c2ccoc2C)s1	none (no result: TMEM16A inh)
CCOc1ccc(N(C)S(=O)(=O)c2ccc(C)c(C(=O)OCC(=O)c3c[nH]c4ccccc34)c2)cc1	GRIN3A LBD mod 31, MPTP block 51 | Rh123 counter 30
Cc1ccc2nc(/C(C#N)=C\c3ccc(Oc4ccc(C(F)(F)F)cc4[N+](=O)[O-])cc3)[nH]c2c1	MPTP block 99 | Rh123 counter 59
Cc1cc(C)c(-c2csc(Cc3nc(-c4cc5ccccc5oc4=O)cs3)n2)cc1C	MPTP block 53 | Rh123 counter inactive | MPTP abs DR 6.3 | MPTP counter DR 7.8
CCCCCCc1cc2cc(C(=O)Nc3ccc(OC)cc3)c(=O)oc2cc1O	MPTP block 78 | Rh123 counter inactive | MPTP abs DR 1.1 | MPTP counter DR <2.5
O=S(=O)(Nc1nc2ccccc2nc1N1CCN(CCO)CC1)c1cc(F)ccc1F	none (no result: TMEM16A inh)
CCCC(=O)Nc1nnc(SCC)s1	none
Cc1ccc(S(=O)(=O)N2[C@@H](c3ccc(Br)cc3)C(C(=O)O)=C[C@H]2C(C)(C)C)cc1	none (no result: TMEM16A inh, ANO1 activ)
CCn1cc(/C=C(\NC(=O)c2ccccc2)C(=O)N2CCOCC2)c2ccccc21	none (no result: TMEM16A inh)
CCCCn1c(N)c(N(CC(C)C)C(=O)CCCc2cccs2)c(=O)[nH]c1=O	none
Cc1cccc(C(=O)Nc2ccccc2SCC(=O)Nc2ccc(C)c(Cl)c2)c1	GRIN3A LBD mod 15.2, MPTP block 89.8 | Rh123 counter 82.5
CC(=O)c1c(C)[nH]c(C(=O)OCC(=O)Nc2ccc(Cl)cc2[N+](=O)[O-])c1C	MPTP block 91 | Rh123 counter 93
CCCCNS(=O)(=O)c1ccc2nc(SCC(=O)Nc3sccc3C#N)[nH]c2c1	TMEM16A inh 100, GRIN3A LBD mod 14, MPTP block 79 | Rh123 counter inactive | MPTP abs DR 11 | MPTP counter DR <2.5
CC(=O)Nc1ccc(N2CCOCC2)c(S(=O)(=O)Nc2ccccc2Cl)c1	none (no result: TMEM16A inh, ANO1 activ, GRIN3A LBD mod)
CN(c1ccc(OCC(=O)NC2CCC(O)CC2)cc1)S(=O)(=O)c1ccc(Cl)cc1 (stereo unspecified)	none (no result: TMEM16A inh)
CC(C)Cc1cc(C(=O)N2CCC(N3CCC(C(=O)NC4CC4)CC3)CC2)n[nH]1	none
Cc1cc(C)c2nc(NC(=O)C3CSC4(C)CCC(=O)N34)sc2c1 (stereo unspecified)	none (no result: TMEM16A inh)
Cc1ccc(/C=C2\SC(=S)N(C3CCS(=O)(=O)C3)C2=O)o1 (stereo unspecified)	none
Cc1sc2ncnc(NCC(O)c3ccccc3)c2c1C (stereo unspecified)	MPTP block 69 | Rh123 counter 58
O=C(c1ccc(N2CCCC2=O)cc1)N1CCN(c2cccc(C(F)(F)F)c2)CC1	none (no result: TMEM16A inh)
COc1ccccc1Oc1ccc(S(=O)(=O)NCc2ccccn2)cc1	MPTP block 70.1 | Rh123 counter 37.8
O=C(NCCCN1CCC(Cc2ccccc2)CC1)C1CCN(S(=O)(=O)N2CCOCC2)CC1	MPTP block 88 (no result: TMEM16A inh) | Rh123 counter inactive | MPTP abs DR inactive | MPTP counter DR 61
